Source: PubChem
RE007 growth inh: less growth of the S. pombe RE007 Vpr strain. 360,000 tested, 0.21% active. S. pombe RE007 Vpr strain, BacTiter-Glo ATP luminescence, 24 h. Potency, µM (highest dose often 92.2 µM), without a hit: at the top dose activity change, negative = less growth, most hits filed as inhibitors; active = well fitted falling curve with a large enough effect; inconclusive = small, poorly fitted or top-dose-only effect; inactive = no such curve, though single readings can be large or run the other way; also: potency is read from the fitted curve at half-maximal effect; nearly all actives have a fitted effect of over 50% in size
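Fission yeast strain RE007, carrying one chromosomally integrated HIV-1 vpr copy, was seeded at OD 0.01 in PMG+AL medium with 23 nL pinned compound. After 24 h at 30 °C and 99% humidity, viability was read by BacTiter-Glo luminescence.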
Giardia FBPA inh: Giardia lamblia aldolase inhibition; AID 2451; Potency, µM (doses to about 59.6 µM), for inactives: top-dose activity, negative = inhibition, actives largely listed as inhibitors; A8B2U2; purified Giardia FBPA; 290,000 tested, 0.71% active; also: potency is read from the fitted curve at half-maximal effect; nearly all actives have a fitted effect of over 55% in size
Target sequence (A8B2U2 whole entry, looked up): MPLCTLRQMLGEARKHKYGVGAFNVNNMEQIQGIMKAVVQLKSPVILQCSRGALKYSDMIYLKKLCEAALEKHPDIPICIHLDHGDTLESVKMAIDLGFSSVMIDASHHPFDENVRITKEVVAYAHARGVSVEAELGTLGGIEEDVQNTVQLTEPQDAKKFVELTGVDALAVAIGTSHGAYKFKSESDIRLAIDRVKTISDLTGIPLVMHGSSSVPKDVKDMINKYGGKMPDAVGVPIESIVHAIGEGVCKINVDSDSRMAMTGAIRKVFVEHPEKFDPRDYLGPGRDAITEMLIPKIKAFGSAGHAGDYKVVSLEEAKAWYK
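Giardia FBPA (40 nM reagent) was preincubated 10 min at RT with compound (up to 57.5 uM final), then substrate plus GAPDH/TPI/NAD/arsenate coupling system with diaphorase/resazurin was added; resorufin fluorescence (525/598 nm) was read after 20 min.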
Tb PYK inh: T. brucei pyruvate kinase inhibition; Q57TT1; TbPYK enzyme, Kinase-Glo Plus ATP luminescence, 45 min; Potency, µM (highest dose often 76.8 µM), inactives show at the highest dose activity, negative = inhibition, hits mostly inhibitors; 410,000 tested, 0.12% active; AID 624173; also: potency is read from the fitted curve at half-maximal effect; nearly all actives have a fitted effect of over 50% in size
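TbPYK + substrate in 50 mM TEA pH 7.2, 100 mM KCl, 10 mM MgCl2, 0.05% BSA, 0.01% Tween-20; cpd pinned; ADP 130 uM final; 45 min RT; Kinase-Glo Plus 10 min; luminescence endpoint.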
FMDV antiviral: antivirals against foot and mouth disease virus; 410,000 tested, 1.2% active; Potency, µM (series often up to 57.9 µM), without a hit: top-dose activity change, negative = inhibition, most hits filed as inhibitors; FMDV antiviral cell-based qHTS; calls by dose curve; tested in HEK293T cells; also: read-out not given here; potency is read from the fitted curve at half-maximal effect; nearly all actives have a fitted effect of over 45% in size
HCMV antiviral: inhibitors of human cytomegalovirus. activity change, negative = inhibition, % at 57.5 µM. HFF cells, HCMV-luciferase reporter, 72 h; hits give low values. AID 1259415. 410,000 tested, 4.5% active; in the data active = activity change below about -60%; inconclusive = no clear call, values can overlap the other calls; inactive = above about -39%
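Inhibition of viral replication was scored as loss of reporter luminescence in HFFs infected with HCMV-luciferase (MOI 1 PFU/cell) for 72 h; compounds tested at 2 doses, normalized to buffer and Salinomycin controls.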
Sm TGR block: S. mansoni TGR enzyme inhibition | purified TGR, DTNB reduction, TNB absorbance 405 nm | 360,000 tested, 3% active | Q962Y6 | AID 485364 | Potency, µM (top dose mostly 114 µM), without a hit: at the top dose activity change, negative = inhibition, hits mostly inhibitors; also: potency is read from the fitted curve at half-maximal effect; nearly all actives have a fitted effect of over 60% in size
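First, TGR (20 nM dispensed) and NADPH were mixed with compound. Second, a 15 min room-temperature incubation followed. Third, further NADPH and then DTNB were added to start the reaction. Finally, TNB absorbance was monitored kinetically.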
Starred values were filed as active, the others as inactive; ? = inconclusive; / = no result shown; [ ] = another dose, or the depositor's remark. Hits are enriched below; roughly 7.7% of the tested compounds scored in any of these assays. Unless noted, calls follow the shape of the dose curve; as a rule, active = well fitted curve in the direction sought with a large enough effect; inconclusive = small, poorly fitted or top-dose-only effect, or another doubt; inactive = no such curve, though single readings can be large; an effect the other way counts as inactive or inconclusive. % is scaled to controls: 0 for no effect and ±100 for the full control effect.

SMILES	RE007 growth inh	Giardia FBPA inh	Tb PYK inh	FMDV antiviral	HCMV antiviral	Sm TGR block
CC(C)C(=O)N1CCN(c2ccc(NC(=O)c3cccs3)cc2Cl)CC1	1%	-11%	-1%	?	-85*	11%
COc1ccc(OC)c(CNS(=O)(=O)c2c(C(=O)N3CCC(C)CC3)c(C)n(C)c2C)c1	/	/	2%	14%	?	0%
CC(C)COc1ccc(C(=O)NC(=S)Nc2ccc(CN3CCOCC3)cc2)cc1	0%	0%	1%	-7%	-19	-2%
CNc1nc(N)c([N+](=O)[O-])c(NC2CCCCC2)n1	-8%	5%	1%	2%	34	-7%
Cc1ccc2[nH]c(CSc3nnc(NC(=O)COc4ccc(F)cc4)s3)cc(=O)c2c1	/	/	-3%	-11%	-22	0%
COc1ccc(C2CC(=O)c3cc(-c4nc(-c5ccc(Cl)cc5)cs4)c(=O)[nH]c3C2)cc1 (stereo not given)	/	/	2%	-8%	8	-35%
CCOC(=O)c1c(NC(=O)C2c3ccccc3Oc3ccccc32)sc(C)c1C	/	/	-2%	?	13	-2%
CC(C)C(NS(=O)(=O)c1ccc2c(c1)oc(=O)n2C)C(=O)NCCc1ccc(Cl)cc1 (stereo not given)	/	/	0%	1%	2	7%
COc1cc2c(=O)c(C(=O)c3ccc(F)cc3)cn(Cc3cccc(F)c3)c2cc1OC	/	/	-8%	-20%	-11	4%
O=C1C=CC(=Nc2ccc3c(c2)C(=O)c2ccccc2-3)O1	?	/	-29%	6%	-22	/
COc1ccc(S(=O)(=O)N2c3ccccc3OCC2C(C)(C)C)cc1 (stereo not given)	-9%	0%	2%	-8%	-19	2%
CCN(c1cccc(C)c1)S(=O)(=O)c1ccc(-c2ccc(=O)[nH]n2)o1	12%	-18%	0%	-6%	?	?
Cc1c(C)n(C(=O)CN2CCN(c3ccccn3)CC2)c2ccccc12	5%	-7%	-3%	32µM*	34	-17%
CCn1ncc([C@@H]2C[C@H]3CN(Cc4cccc(Cl)c4)C(=O)[C@]34CCCN24)c1C	-21%	0%	-7%	-16%	-4	-25%
Clc1cc(NCc2cccs2)ccc1N1CCOCC1	-19%	?	-10%	20%	122	45µM*
CCc1nc2sc3c(c2c(=O)n1NC(=O)CCl)CCCC3	-8%	10%	5%	?	-74*	45µM*
CN(C)S(=O)(=O)Oc1ccsc1C(=O)Nc1cccc(Cl)c1Cl	-20%	-9%	4%	-30%	-68*	-3%
COc1ccc(S(=O)(=O)N(CC(=O)Nc2cc(Cl)ccc2C)Cc2ccccc2)cc1OC	/	/	2%	-11%	-6	2%
CCOC(=O)c1cc(S(=O)(=O)Nc2cc(OC)ccc2OC)[nH]n1	/	/	-10%	8%	0	0%
Cc1cc(Cl)c(S(=O)(=O)N2CCCC2)cc1OCC(=O)NC1CCCCC1	1%	5%	3%	?	-96*	17%
Cc1nnc(CN(C)C(=O)CC2C(=O)NCCN2Cc2ccccc2C)o1 (stereo not given)	3%	3%	-1%	5%	8	28µM*
COc1ccc([C@H]2NC(=O)C[C@@H]2C(=O)N2CCOCC2)cc1	/	/	/	/	-11	/
CC(=O)N1CCC2(CC1)OC(=O)C(C)=C2C(=O)Nc1cccc(Cl)c1C	/	/	-1%[15.4 µM]	-4%	0	1%
CCOc1ccc(NC(=O)C2CCC(CNS(=O)(=O)c3ccc(Br)s3)CC2)cc1 (stereo not given)	/	/	-2%	0%	-1	2%
Cc1nc(-c2ccc(NC(=O)c3ccco3)cc2)cs1	?	2%	-23%	11µM*	-84*	4%
SMILES	RE007 growth inh	Giardia FBPA inh	Tb PYK inh	FMDV antiviral	HCMV antiviral	Sm TGR block
CC1CCN(C(=S)Nc2ccc(SC(F)F)cc2)CC1	13%	2%	2%	25%	-37	-2%
Cc1ccccc1N/C(=C(/C(Cl)=C(Cl)Cl)[N+](=O)[O-])n1nnc2ccccc21	-7%	?	0%	26%	30	14µM*
Cc1oc(-c2ccc3c(c2)OCCO3)cc1C(=O)NC(Cc1ccccc1)C(=O)O (stereo not given)	-8%	9%	-18%	40%	-17	35µM*
Cc1ccc(C(=O)COC(=O)c2ccc3c(c2)C(=O)N(c2cccc4ncccc24)C3=O)cc1	-5%	7%	3%	?	-94*	-1%
CCOC(=O)C(c1ccccc1)C(Nc1ccc(F)cc1)c1ccccn1 (stereo not given)	5%	3%	2%	-21%	-12	-10%
COc1cc2cc(CCCOC(=O)c3cc(OC)c(OC)c(OC)c3)oc(=O)c2cc1OC	-8%	/	7%	-9%	14	/
Cc1c(C(=O)NCC2Cc3cccc(-c4cncnc4)c3O2)c(-c2ccccc2)nn1-c1ccccc1 (stereo not given)	/	/	/	-6%	/	/
CCNC(=O)CSC1=N/C(=C\c2ccc(O)c(OCC)c2)C(=O)N1c1ccc(OC(F)F)cc1	3%	/	-10%	12%	-70*	-7%
CC1=CC2C(C(O)CC3(C)C2CC(C)C32OCOC23COCO3)C2(C)C/C(=C\O)C(=O)C=C12 (stereo not given)	-14%	/	-3%	40µM*	-99*	/
CCn1c(/C=C/c2ccccc2)nc2ccccc2c1=O	17%	5%	0%	-24%	-61*	9%
O=C(Nc1ccc2nc(SCC(=O)N3CCOCC3)sc2c1)c1ccc(Cl)cc1	/	/	0%	20µM*	-74*	-1%
COc1ccc(CC(=O)Nc2sc3c(c2C(N)=O)CCCC3)cc1OC	-1%	-3%	-10%	-18%	-31	-10%
FC(F)Oc1ccc(-c2csc(NNC3=NCCCCC3)n2)cc1	-8%	?	-21%	28µM*	-16	-1%
CCc1ccc(NC(=O)C2CCN(c3ncnc4c3nc3n4CCCCC3)CC2)cc1	9%	3%	2%	?	-73*	-12%
O=C(COc1ccc(-c2nnco2)cc1)NCc1ccccc1Cl	2%	3%	-2%	-7%	-24	-4%
COc1ccc(C(=O)NC(=S)Nc2ccc(CN3CCOCC3)cc2)cc1OC	-2%	-10%	0%	?	-10	20µM*
COc1ccc(NC(=O)CSc2nnc(-c3ccc(OC)cc3)s2)cc1	/	/	2%	41%	19	-4%
COc1ccc(N2Cc3ccccc3C2)cc1Cl	-17%	-12%	-1%	20%	63	32µM*
